# Sa helicase inh: S. aureus DNA helicase inhibition | AID 485395 | purified S. aureus helicase, fluorescence unwinding assay | actives 0.05% (n = 120,000) | inhibition, % (no concentration beside the values);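 note: 0% = mean of negative control wells and 100% = mean of positive control wells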
# BasE inh: inhibitors of Acinetobacter baumannii siderophore enzyme BasE; purified BasE, fluorescence polarization binding displacement; inhibition, % (no concentration beside the values); AID 485350; actives 0.1% (n = 84,000);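 note: 0% = negative plate control signal and 100% = positive plate control signal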
# Numbers without * were called inactive; / = no result shown; ! = a repeat was not active. Only some compounds are listed: those with a hit (about 0.11% of all), similar ones and a draw of the others. Cut-off read from the data, not from the text of the source: active = inhibition above about 25% (passing the limit was not always enough); inactive = the rest.
SMILES,Sa helicase inh,BasE inh
CCC(c1nnc(SCC(=O)NCC(C)C)o1)N(C)C (stereo not drawn),-6.0,0.1
CN(C)C(=O)N1CCN(Cc2ccc3c(c2)OCO3)CC1,-10.0,0.7
O=C(O)c1cnc(-c2ccc(Cl)cc2)nc1,4.0,0.0
CN(C)Cc1ccc2ccc3cccc4ccc1c2c34,50.0*,/
Cc1sc2ncnc(Sc3nnc(CN4CCCC4=O)o3)c2c1C,2.0,1.8
NC(=S)COc1ccc(F)cc1,25.0*,1.4
Cc1ccc(-c2nnc(OCCN3CCOCC3)c3ccccc23)cc1,7.0,/
Cc1cc(C)nc(Nc2n[nH]c(-c3cccnc3)n2)n1,30.0,26.5*
O=C(CSc1nnc(-c2ccncc2)o1)N1CCCc2ccccc21,14.0,0.3
COc1ccc2c(CN3c4ccccc4CC3C)cc(=O)oc2c1 (stereo not drawn),5.0,4.6
CC(=O)NN1C(=O)c2cccc3c(N(C)C)ccc(c23)C1=O,-34.0,31.6*
CC(=O)Nc1ccc(-c2nc3cc(C)ccc3o2)cc1,0.0,0.5
CCOC(=O)c1noc(NC(=O)Cc2ccccc2OC)c1-c1ccccc1,-14.0,1.2
O=C1CC(c2ccccc2O)=NN1,4.0,26.7*
O=c1cc(-c2ccc(O)c(O)c2)oc2cc(O)cc(O)c12,/,2.0
O=C(O)COc1c(I)cc(Cl)c2cccnc12,12.0,-0.4
Cc1nc(-c2cccc(NC(=O)/C=C\C(=O)O)c2)cs1,6.0,/
NS(=O)(=O)c1ccc(N2CCOCC2)c(C(=O)O)c1,-9.0,1.1
O=C(OCc1ccccc1Cl)c1ccc2c(=O)n3c(nc2c1)CCC3,14.0,0.3
O=S(=O)(N=C1SCCS1)c1ccccc1,-12.0,/
CCC(c1nnc(SCC(=O)NCCc2ccc(Cl)cc2Cl)o1)N(C)C (stereo not drawn),44.0*,4.5
COC(=O)c1ccc2c(=O)[nH]c(COC(=O)c3ccc4c(c3)OCO4)nc2c1,-9.0,-4.3
C[n+]1ccc(/C=C/c2ccccc2F)c2ccccc21,25.0,1.2
COc1cc2nc(N(C)CCCNC(=O)C3CCCO3)nc(N)c2cc1OC (stereo not drawn),/,-2.4
CN1CCN(C(=O)CCCCl)CC1,-7.0,/
SMILES,Sa helicase inh,BasE inh
Cc1ccc(-c2nc(Nc3ccccc3)n[nH]2)cc1,18.0,/
CCC(=O)N1CCN(CCN=CC2=C(O)CC(c3ccccc3)CC2=O)CC1 (stereo not drawn),25.0,0.7
c1ccc(OCCn2cnc3ccccc32)cc1,1.0,/
NCc1ccc(OCc2ccc(F)cc2)cc1,6.0,0.2
NC(=O)c1ccsc1NC(=O)c1ccccc1,28.0,/
CN(C)c1ccc2cccc(O)c2n1,-1.0,0.1
COc1ccc(OCC(O)Cn2cnc3ccccc32)cc1 (stereo not drawn),2.0,/
[N-]=[N+]=c1c(=O)ccc2c(=O)c3ccccc3c(=O)c1=2,13.0,21.1
CC1=CC(=O)C=C(C)C1=NS(=O)(=O)c1ccccc1,18.0,25.8*
COc1ccc(Nc2cc(C)nc3ccc(OC)cc23)cc1,63.0*,-4.2
Cc1[nH]n(-c2ccccc2)c(=O)c1C=Nc1ccc(O)cc1,8.0,52.6*
S=c1[nH]ncc2ccccc12,1.0,0.8
Cc1ccc(C(=O)N2CCCC2)cc1NC1=NC2CS(=O)(=O)CC2S1 (stereo not drawn),0.0,-0.9
N#CC1=C(SCc2ccccc2)SC(c2ccccc2O)NC1=O (stereo not drawn),7.0,/
CC(C)Nc1ccc(Nc2ccnc3cc4ccccc4cc23)cc1,67.0*,4.9
c1ccc2cc3c(Nc4ccc(N5CCOCC5)cc4)ccnc3cc2c1,18.0,1.5
Brc1ccc(OCCn2cnc3ccccc32)cc1,13.0,38.5*
Cc1ccc(OCC(O)CN2CC(C)CC(C)C2)cc1 (stereo not drawn),8.0,-1.9
COc1cc2nc(N(C)C)nc(N)c2cc1OC,44.0*,/
O=C(O)CC1S/C(=N/N=C/c2ccccc2)NC1=O (stereo not drawn),-2.0,-0.2
Nc1ccc(N2CCOCC2)c(N)c1,-4.0,36.8*
Cc1nc(-c2c[nH]c(C(=O)O)c2)cs1,49.0*,7.2
Cc1cc(C)n(-c2ccc(CSc3nnc(C4CC4)n3Cc3ccccc3)cc2)n1,14.0,-1.9
S=c1[nH]c2cc(Cl)c3cccnc3c2o1,-14.0,51.3*
O=c1c(O)c(-c2ccc(O)c(O)c2)oc2cc(O)cc(O)c12,/,28.6*!
SMILES,Sa helicase inh,BasE inh
CC(Sc1nnc(-c2ccccc2Br)o1)C(=O)Nc1cccc(Cl)c1 (stereo not drawn),4.0,-1.5
CCCn1cc(C(=O)c2ccc(C)cc2)c(=O)c2ccc(C)nc21,-47.0,-5.1
c1ccc(-c2nnc(OCC3CCCO3)c3ccccc23)cc1 (stereo not drawn),4.0,27.5*
CCOC(=O)c1ccc(NC(=O)COC(=O)c2cc3ccccc3o2)cc1,1.0,/
COc1ccc(OCCn2cnc3ccccc32)cc1,6.0,25.9*
Cc1ccc(OCCC(=O)N2CCN(Cc3ccccc3)CC2)cc1,-19.0,0.1
COc1ccc2c(COC(=O)c3ccc4c(=O)n5c(nc4c3)CCC5)cc(=O)oc2c1,26.0*,-0.7
CCCN=c1cc(-c2ccccc2)oc2ccc(C)cc12,65.0*,-0.2
CCOc1ccc(NC(=O)CC2(CC(=O)O)CCCC2)cc1,-5.0,1.5
COc1ccc(CNc2cc(C)nc3ccc(OC)cc23)cc1,-11.0,-11.5
CN(C)c1ccc2c3c(cccc13)C(=O)N(c1nc3ccccc3n1C)C2=O,-142.0,0.3
COC(=O)c1ccc2c(=O)[nH]c(COC(=O)CNC(=O)c3cccs3)nc2c1,32.0*,3.2
NC(=O)c1ccsc1NC(=O)COC(=O)c1ccccc1,27.0,39.7*
CN(CCC#N)c1ccc(/C=C2\CC/C(=C\c3ccc(N(C)CCC#N)cc3)C2=O)cc1,/,-25.3
Cc1[nH]c2ccccc2c1C(c1cccs1)N1CCN(c2ccccc2)CC1 (stereo not drawn),19.0,/
CC1CC(C)CN(C(=O)COc2ncnc3ccccc23)C1 (stereo not drawn),10.0,/
Cc1cc2c(cc1C)NC(=O)CC(c1ccccc1O)=N2,10.0,/
Cc1[nH]n(-c2ccccc2)c(=O)c1/C=N/O,17.0,1.7
Clc1ccc2oc(-c3ccccc3)cc(=NCc3cccnc3)c2c1,18.0,4.2
c1cc(CN2CCCCC2)n(-c2nnc(N3CCCCCC3)s2)c1,3.0,-7.2
O=C1N/C(=N/N=C\c2[nH]ncc2Br)SC1c1ccccc1 (stereo not drawn),-11.0,26.8*
CC1(C)NC(=O)C(C#N)=C(SCc2ccccc2)S1,-18.0,37.8*
CCN=c1scc(C)n1/N=C/c1cn(-c2ccccc2)nc1-c1ccc(OC)c(OC)c1,-4.0,1.0
CC(=O)Nc1ccc2oc(C)nc2c1,-5.0,36.6*
Cc1cccc2[nH]ncc12,15.0,24.7*

# Screening results (PubChem)
